This is an account of results in ChEMBL document CHEMBL1961873, “Compounds: GSK PKIS; Assays: Nanosyn kinase panel” (2012).

In assay [1] the target is Serine/threonine-protein kinase MARK2 (Homo sapiens) (UniProt Q7KZI7). Conditions: at 1 µM.
The target in assay [2] is PAS domain-containing serine/threonine-protein kinase (Homo sapiens) (UniProt Q96RG2). The settings on record: at 0.1 µM.
For assay [3] the target is unchanged. Conditions: at 1 µM.
Assay [4] addresses Phosphorylase b kinase gamma catalytic chain, skeletal muscle/heart isoform (Homo sapiens) (UniProt Q16816). Conditions: at 0.1 µM.
The target is the same in assay [5]. The settings on record: at 1 µM.
Assay [6] addresses T1, Phosphorylase b kinase gamma catalytic chain, liver/testis isoform (Homo sapiens) (UniProt P15735).
T1 sequence (whole entry): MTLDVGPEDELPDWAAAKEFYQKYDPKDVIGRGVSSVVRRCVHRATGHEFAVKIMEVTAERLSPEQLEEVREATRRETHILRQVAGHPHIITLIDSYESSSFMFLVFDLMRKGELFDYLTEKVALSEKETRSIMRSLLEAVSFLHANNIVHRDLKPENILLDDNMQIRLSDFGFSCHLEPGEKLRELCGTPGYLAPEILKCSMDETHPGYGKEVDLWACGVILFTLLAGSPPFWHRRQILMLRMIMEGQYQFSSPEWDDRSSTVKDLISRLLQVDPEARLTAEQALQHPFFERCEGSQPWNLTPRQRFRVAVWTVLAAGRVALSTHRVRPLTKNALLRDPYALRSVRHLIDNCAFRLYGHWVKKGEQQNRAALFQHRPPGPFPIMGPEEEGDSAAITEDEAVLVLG
Conditions: at 0.1 µM.

Assay [7] addresses T1, Phosphorylase b kinase gamma catalytic chain, liver/testis isoform (Homo sapiens). Conditions: at 1 µM.
Assay [8] deals with Serine/threonine-protein kinase pim-1 (Homo sapiens) (UniProt P11309). The settings on record: at 0.1 µM.
Chain of Serine/threonine-protein kinase pim-1 (Homo sapiens) (P11309 whole entry, looked up): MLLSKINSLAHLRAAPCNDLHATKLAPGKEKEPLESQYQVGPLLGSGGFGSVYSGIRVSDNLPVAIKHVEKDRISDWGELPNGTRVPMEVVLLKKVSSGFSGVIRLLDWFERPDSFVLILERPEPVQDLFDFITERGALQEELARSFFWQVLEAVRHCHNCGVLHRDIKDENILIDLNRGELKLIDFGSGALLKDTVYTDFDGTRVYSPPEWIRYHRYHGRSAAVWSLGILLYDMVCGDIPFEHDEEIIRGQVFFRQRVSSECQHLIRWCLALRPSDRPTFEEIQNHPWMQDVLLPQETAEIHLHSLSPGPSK
For assay [9] the target is unchanged. The settings on record: at 1 µM.
Assay [10] deals with Serine/threonine-protein kinase pim-2 (Homo sapiens) (UniProt Q9P1W9). Conditions: at 0.1 µM.
Chain of Serine/threonine-protein kinase pim-2 (Homo sapiens) (Q9P1W9 whole entry, looked up): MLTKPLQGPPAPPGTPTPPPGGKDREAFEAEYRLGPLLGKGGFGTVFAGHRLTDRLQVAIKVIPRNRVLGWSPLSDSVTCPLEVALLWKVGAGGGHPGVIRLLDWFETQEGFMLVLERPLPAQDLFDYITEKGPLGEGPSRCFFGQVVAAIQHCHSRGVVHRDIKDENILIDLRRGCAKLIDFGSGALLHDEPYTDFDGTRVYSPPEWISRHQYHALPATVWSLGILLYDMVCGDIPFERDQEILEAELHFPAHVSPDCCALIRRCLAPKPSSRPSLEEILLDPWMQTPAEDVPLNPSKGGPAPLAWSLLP
For assay [11] the target is unchanged. Conditions: at 1 µM.
Assay [12] deals with Serine/threonine-protein kinase pim-3 (Homo sapiens) (UniProt Q86V86). The settings on record: at 0.1 µM.
Assay [13] has the same target. The settings on record: at 1 µM.
The target of assay [14] is T2, MAP kinase-activated protein kinase 5 (Homo sapiens) (UniProt Q8IW41).
T2 sequence (whole entry): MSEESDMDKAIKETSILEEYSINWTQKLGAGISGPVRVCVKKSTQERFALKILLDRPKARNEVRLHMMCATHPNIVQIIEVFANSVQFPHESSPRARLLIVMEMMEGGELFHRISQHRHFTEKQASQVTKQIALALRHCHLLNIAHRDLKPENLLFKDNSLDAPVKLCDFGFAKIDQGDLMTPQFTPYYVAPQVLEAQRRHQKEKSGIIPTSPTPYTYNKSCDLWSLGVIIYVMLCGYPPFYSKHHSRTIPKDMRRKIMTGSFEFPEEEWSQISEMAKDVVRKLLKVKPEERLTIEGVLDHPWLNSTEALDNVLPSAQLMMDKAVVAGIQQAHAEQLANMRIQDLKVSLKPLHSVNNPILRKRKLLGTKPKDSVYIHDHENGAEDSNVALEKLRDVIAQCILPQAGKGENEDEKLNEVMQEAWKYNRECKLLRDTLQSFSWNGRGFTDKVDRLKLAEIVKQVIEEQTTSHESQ
The settings on record: at 0.1 µM.

The target of assay [15] is T2, MAP kinase-activated protein kinase 5 (Homo sapiens). The settings on record: at 1 µM.
For assay [16], the target named is Serine/threonine-protein kinase SIK1 (Homo sapiens) (UniProt P57059). Conditions: at 0.1 µM.
Chain of Serine/threonine-protein kinase SIK1 (Homo sapiens) (P57059 whole entry): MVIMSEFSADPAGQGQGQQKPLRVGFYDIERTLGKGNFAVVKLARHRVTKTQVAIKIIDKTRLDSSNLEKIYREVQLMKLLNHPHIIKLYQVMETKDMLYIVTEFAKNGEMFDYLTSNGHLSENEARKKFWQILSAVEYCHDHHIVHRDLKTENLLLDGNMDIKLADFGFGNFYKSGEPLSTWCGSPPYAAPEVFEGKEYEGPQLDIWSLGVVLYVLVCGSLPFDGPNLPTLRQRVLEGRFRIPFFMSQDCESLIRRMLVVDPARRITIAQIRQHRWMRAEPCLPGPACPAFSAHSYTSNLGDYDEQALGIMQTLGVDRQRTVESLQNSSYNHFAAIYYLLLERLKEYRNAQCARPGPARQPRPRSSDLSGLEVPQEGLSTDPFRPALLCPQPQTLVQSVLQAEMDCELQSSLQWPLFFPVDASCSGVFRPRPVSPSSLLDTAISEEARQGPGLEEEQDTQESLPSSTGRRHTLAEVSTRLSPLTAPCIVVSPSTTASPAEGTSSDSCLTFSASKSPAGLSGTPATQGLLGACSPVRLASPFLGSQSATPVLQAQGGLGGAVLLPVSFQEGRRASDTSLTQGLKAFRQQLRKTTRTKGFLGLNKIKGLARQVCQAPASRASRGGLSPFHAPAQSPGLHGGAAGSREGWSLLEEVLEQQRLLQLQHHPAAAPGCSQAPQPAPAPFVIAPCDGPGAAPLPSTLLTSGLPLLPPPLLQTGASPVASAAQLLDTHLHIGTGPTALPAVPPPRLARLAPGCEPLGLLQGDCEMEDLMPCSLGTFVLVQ
The target is the same in assay [17]. Conditions: at 1 µM.
Assay [18] addresses Serine/threonine-protein kinase SIK2 (Homo sapiens) (UniProt Q9H0K1). The settings on record: at 0.1 µM.
Assay [19] shares this target. The settings on record: at 1 µM.
Assay [20] has as its target T3, Serine/threonine-protein kinase TBK1 (Homo sapiens) (UniProt Q9UHD2).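 Also: values are the mean TBK1 inhibition, taken from the GSK PKIS screening data.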
T3 sequence (whole entry): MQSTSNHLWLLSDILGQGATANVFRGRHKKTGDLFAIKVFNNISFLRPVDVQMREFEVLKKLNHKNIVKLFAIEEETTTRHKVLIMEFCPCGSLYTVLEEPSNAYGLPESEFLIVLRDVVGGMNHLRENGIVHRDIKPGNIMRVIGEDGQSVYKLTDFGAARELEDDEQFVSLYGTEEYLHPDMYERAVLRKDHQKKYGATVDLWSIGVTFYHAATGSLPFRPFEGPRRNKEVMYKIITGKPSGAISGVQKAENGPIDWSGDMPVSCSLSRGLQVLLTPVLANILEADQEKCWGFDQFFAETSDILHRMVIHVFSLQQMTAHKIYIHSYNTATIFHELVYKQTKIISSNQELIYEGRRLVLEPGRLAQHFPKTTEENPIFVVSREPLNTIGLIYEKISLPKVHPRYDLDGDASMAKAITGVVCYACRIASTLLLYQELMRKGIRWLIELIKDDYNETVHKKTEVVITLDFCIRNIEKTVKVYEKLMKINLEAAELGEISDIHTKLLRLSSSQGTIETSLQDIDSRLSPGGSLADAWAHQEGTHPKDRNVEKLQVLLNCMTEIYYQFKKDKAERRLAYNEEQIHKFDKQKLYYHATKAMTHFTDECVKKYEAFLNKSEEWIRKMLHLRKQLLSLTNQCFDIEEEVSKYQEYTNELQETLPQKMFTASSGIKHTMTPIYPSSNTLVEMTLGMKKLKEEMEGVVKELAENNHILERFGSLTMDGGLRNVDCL
Conditions: at 0.1 µM.

Molecules are shown by their SMILES.

Chain of Serine/threonine-protein kinase MARK2 (Homo sapiens) (Q7KZI7 whole entry, the tested form may be a part): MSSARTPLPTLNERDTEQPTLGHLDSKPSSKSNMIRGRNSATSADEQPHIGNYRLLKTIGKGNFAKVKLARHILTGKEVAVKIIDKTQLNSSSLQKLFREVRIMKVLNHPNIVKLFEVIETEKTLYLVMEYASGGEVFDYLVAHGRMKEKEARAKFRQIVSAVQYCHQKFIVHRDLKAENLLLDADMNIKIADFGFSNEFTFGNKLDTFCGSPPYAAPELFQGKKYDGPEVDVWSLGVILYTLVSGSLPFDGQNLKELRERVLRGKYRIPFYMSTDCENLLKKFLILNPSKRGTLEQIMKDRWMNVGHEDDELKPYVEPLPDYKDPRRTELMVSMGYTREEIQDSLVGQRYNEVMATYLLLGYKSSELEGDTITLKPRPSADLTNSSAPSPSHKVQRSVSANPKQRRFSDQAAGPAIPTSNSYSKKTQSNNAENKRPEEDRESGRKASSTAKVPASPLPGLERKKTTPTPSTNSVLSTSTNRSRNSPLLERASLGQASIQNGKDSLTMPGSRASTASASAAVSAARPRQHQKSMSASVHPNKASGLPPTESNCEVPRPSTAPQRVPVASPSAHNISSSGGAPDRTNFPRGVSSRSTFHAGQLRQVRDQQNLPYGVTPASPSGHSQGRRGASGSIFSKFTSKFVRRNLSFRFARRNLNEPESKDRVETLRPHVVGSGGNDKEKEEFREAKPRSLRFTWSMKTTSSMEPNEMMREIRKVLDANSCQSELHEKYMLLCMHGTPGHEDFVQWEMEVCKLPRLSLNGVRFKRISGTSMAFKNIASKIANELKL
Chain of PAS domain-containing serine/threonine-protein kinase (Homo sapiens) (Q96RG2 whole entry, the tested form may be a part): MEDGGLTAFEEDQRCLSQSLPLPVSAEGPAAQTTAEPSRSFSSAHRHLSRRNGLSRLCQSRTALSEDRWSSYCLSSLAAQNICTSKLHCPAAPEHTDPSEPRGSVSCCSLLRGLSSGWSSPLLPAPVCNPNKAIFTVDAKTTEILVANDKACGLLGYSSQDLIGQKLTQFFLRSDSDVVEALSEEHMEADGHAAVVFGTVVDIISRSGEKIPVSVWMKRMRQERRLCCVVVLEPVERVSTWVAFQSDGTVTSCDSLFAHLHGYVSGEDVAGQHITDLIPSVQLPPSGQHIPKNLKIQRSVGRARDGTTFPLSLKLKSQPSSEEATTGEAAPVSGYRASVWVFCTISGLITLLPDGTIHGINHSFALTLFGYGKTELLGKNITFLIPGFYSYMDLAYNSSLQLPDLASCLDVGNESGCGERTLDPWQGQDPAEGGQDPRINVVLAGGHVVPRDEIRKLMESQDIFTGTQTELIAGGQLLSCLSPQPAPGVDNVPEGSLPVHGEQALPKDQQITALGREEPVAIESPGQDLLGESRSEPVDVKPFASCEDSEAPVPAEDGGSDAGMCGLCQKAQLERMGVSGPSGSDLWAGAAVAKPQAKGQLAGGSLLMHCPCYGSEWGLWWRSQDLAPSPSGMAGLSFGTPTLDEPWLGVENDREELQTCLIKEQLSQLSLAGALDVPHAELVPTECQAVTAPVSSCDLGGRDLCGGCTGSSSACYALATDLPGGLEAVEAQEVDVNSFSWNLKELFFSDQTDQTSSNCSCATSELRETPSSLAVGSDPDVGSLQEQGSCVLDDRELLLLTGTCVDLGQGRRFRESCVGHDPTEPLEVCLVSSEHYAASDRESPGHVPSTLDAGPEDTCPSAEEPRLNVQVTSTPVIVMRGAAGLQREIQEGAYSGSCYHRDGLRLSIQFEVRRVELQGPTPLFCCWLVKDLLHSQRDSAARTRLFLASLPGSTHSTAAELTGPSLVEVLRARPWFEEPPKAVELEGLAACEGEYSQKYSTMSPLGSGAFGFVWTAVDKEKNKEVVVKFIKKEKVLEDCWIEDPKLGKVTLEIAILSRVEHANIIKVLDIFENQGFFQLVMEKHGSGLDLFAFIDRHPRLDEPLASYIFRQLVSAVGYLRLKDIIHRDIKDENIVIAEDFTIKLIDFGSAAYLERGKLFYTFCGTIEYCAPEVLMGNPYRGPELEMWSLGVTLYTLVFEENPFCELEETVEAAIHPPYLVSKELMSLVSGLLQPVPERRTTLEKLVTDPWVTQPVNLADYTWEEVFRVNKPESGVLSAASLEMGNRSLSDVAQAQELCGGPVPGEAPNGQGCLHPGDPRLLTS
Chain of Serine/threonine-protein kinase SIK2 (Homo sapiens) (Q9H0K1 whole entry, looked up): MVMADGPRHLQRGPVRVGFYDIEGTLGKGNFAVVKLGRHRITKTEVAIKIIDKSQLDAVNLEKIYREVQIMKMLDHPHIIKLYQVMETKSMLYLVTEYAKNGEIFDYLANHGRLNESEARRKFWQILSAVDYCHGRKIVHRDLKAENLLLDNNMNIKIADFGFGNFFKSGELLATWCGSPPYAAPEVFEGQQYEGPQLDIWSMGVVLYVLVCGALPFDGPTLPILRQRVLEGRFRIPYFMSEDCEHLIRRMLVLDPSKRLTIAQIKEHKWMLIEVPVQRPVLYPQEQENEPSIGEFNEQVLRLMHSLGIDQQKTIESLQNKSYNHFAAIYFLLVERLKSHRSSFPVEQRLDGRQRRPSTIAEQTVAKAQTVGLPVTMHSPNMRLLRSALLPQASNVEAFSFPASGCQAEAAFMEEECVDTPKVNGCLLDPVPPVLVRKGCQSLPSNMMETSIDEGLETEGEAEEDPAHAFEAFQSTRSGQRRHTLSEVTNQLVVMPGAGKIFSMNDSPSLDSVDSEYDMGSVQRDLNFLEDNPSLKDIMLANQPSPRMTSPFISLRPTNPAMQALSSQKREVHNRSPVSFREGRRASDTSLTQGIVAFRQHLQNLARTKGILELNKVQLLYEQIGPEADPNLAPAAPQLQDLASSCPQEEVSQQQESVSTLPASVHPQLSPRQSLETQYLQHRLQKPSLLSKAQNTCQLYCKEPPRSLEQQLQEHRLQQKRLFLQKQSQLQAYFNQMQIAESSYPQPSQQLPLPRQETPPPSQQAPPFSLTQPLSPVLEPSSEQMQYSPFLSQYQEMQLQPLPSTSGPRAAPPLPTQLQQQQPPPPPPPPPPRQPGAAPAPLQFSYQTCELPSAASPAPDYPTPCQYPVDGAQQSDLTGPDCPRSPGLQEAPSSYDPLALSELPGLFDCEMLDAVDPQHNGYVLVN

In general, inhibition refers to the change of the read-out against control, counted positive when it falls. `CS(=O)(=O)CCNCc1nc(-c2ccc3ncnc(Nc4ccc(F)c(Cl)c4)c3c2)cs1`: the inhibition in assay [1] is 0.61%; in assay [2] it was 1%; in assay [3] it was 0.68%; in assay [4] it was 1.09%; in assay [5], 4.69%; in assay [6], 3.04%. Besides, the inhibition in assay [7] is 3.64%; in assay [8], 1.43%; in [9], 9.19%; in assay [10], -0.24%; in assay [11] it was -0.01%; in assay [12] it was 0.66%. The inhibition came to 6.45% in [13]; 0.35% in assay [14]; 1.43% in assay [15]; 8.44% in assay [16]; 8.78% in [17]; 3.22% in assay [18]. The inhibition was 2.57% in assay [19] and 1.85% in assay [20].

As for `NC(=O)c1ccc(-c2nc(-c3ccccn3)c(-c3ccc4c(c3)OCO4)[nH]2)cc1`, the inhibition in [1] is -0.45%; in assay [2], 0.34%; in [3], 1.31%; in [4] it was 2.92%; in [5], 4.79%; in assay [6] it was 3.32%. Besides, the inhibition in assay [7] was 3.73%; in [8], -0.68%; in assay [9] it was 0.92%; in assay [10], 0.03%; in assay [11], 0.78%; in [12], 0.11%. The inhibition in assay [13] was 0.3%; in assay [14], 0.77%; in assay [15], 1.22%; in assay [16] it was 3.17%; in [17] it was 5.25%; in [18], 7.51%. In addition, the inhibition in [19] is 11.6%; in assay [20] it was 2.24%.

`Cc1cc(O)cc(C)c1/C=C/c1cncc(-c2nn[nH]n2)c1`: the inhibition is 3.29% in assay [1]; -0.17% in assay [2]; -1.14% in assay [3]; 6.07% in assay [4]; 4.92% in assay [5]; 4.78% in assay [6]. Moreover, the inhibition in assay [7] is 2.82%; in assay [8] it was 0.66%; in assay [9] it was 1.59%; in [10] it was -3.3%; in assay [11], -2.91%; in assay [12], -1.97%. Moreover, the inhibition in assay [13] is -0.67%; in assay [14] it was 1.58%; in [15], 1.02%; in assay [16], 56.2%; in assay [17] it was 94.7%; in assay [18], 6.01%. The inhibition in [19] was determined as 53.7%; in [20], 1.57%.

For `COc1ccc(-c2nn3ncccc3c2-c2ccnc(Nc3ccc(Cl)c(C(F)(F)F)c3)n2)cc1`, the inhibition in [1] was -0.83%; in assay [2] it was 0.24%; in assay [3], 2.12%; in assay [4], 3.41%; in assay [5] it was 5.53%; in assay [6], 2.13%. The inhibition in [7] came to 5.41%; in [8] it was 0.1%; in assay [9] it was 0.37%; in assay [10], 0.12%; in assay [11] it was 0.14%; in assay [12] it was 1.02%. Moreover, the inhibition in assay [13] was determined as 2.53%; in [14], 1.42%; in [15] it was 1.91%; in assay [16], 2.76%; in [17], 5.43%; in assay [18], 5.44%. The inhibition is 1.72% in assay [19] and 0.22% in assay [20].

`CS(=O)(=O)CCN(CC#N)Cc1ccc(-c2ccc3ncnc(Nc4ccc(OCc5cccc(F)c5)c(Cl)c4)c3c2)o1`: the inhibition in assay [1] was -1.1%; in assay [2], -0.15%; in [3], -0.89%; in assay [4], 2.68%; in [5], 5.37%; in assay [6], 1.91%. Also, the inhibition in assay [7] was 1.52%; in assay [8], -1.56%; in assay [9] it was -0.76%; in [10], -4.12%; in assay [11] it was -3.72%; in assay [12] it was -0.61%. The inhibition in assay [13] was -0.3%; in assay [14] it was 0.76%; in [15], 1.23%; in [16] it was 4.78%; in assay [17], 9.27%; in assay [18], 1.11%. The results for the inhibition in [19] and in assay [20] were 0.48% and 0.72%, respectively.

As to `CC1=C(C(=O)Nc2ccc3[nH]ncc3c2)C(c2ccc3ccccc3c2)CC(=O)N1` (stereo not given), the inhibition was 0.34% in assay [1]; -0.4% in assay [2]; -1.53% in [3]; 2.21% in assay [4]; 1.29% in assay [5]; 2.37% in [6]. In addition, the inhibition was 1.22% in assay [7]; 0.24% in [8]; -0.93% in assay [9]; 0.51% in assay [10]; 0.77% in assay [11]; -0.19% in assay [12]. The inhibition in [13] was found to be 0.74%; in assay [14], 0.65%; in assay [15], 1.3%; in assay [16] it was 4.02%; in assay [17], 1.28%; in [18], 5.77%. Further, the inhibition was 4.09% in [19] and -1.92% in assay [20].

Regarding `NS(=O)(=O)c1cccc(-c2ccc3c(NC(=O)C4CC4)n[nH]c3c2)c1`, the inhibition in [1] is 4.42%; in assay [2], -1.09%; in assay [3] it was -1.37%; in [4] it was 2.99%; in assay [5], 2.11%; in assay [6] it was -4.36%. Moreover, the inhibition in [7] is -2.76%; in assay [8], -0.14%; in assay [9], 1.01%; in assay [10] it was 0.46%; in assay [11], 0.35%; in assay [12] it was -1.61%. Further, the inhibition is 1.3% in assay [13]; -0.5% in [14]; 0.65% in assay [15]; -8.4% in assay [16]; -0.1% in assay [17]; -0.65% in assay [18]. The figures for the inhibition in assay [19] and in assay [20] were -7.23% and 0.24%, respectively.
